High-throughput results from PubChem BioAssay.
DNMT1 inh – blocks human DNA methyltransferase DNMT1. hit rate 0.83% among 360,000. P26358. inhibition (reported as % activation of signal), % at 10 µM. DNMT1 molecular beacon, Hinp1I cleavage, fluorescence. AID 588458; in the data active = inhibition above about 50%
LEDGF integ inh – blocks HIV-1 LEDGF/p75-dependent DNA integration; AID 743269; TR-FRET IN-LEDGF/p75 DNA integration, Eu/Cy5; inhibition, % at 3.7 µM; hit rate 0.64% among 370,000;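 active = inhibition above the screen-wide mean plus 3 SD, cut at about 13% in these data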;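 note: signal is the Cy5 over europium emission ratio at 671 and 618 nm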
PG9 Ab binder – small molecules binding HIV-1 gp120 antibody PG9; TR-FRET gp120-PG9 antibody binding; inhibition, % at 6.7 µM; hit rate 0.43% among 360,000; in the data active = inhibition above about 8.5%
UHRF1 binding – human UHRF1 methylated DNA binding inhibitors | Q96T88 | UHRF1 binding to methylated oligo, TR-FRET | inhibition, % at 4.4 µM | hit rate 0.75% among 370,000; in the data active = inhibition above about 21%;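 note: UHRF1 SRA domain binding a hemimethylated CpG hairpin DNA probe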
MBD2 inh – inhibitors of human MBD2 binding to methylated oligonucleotide; inhibition, % at 4.4 µM; TR-FRET; Q9UBB5; hit rate 0.31% among 370,000; in the data active = inhibition above about 13%
Target sequence (Q9UBB5 whole entry, looked up): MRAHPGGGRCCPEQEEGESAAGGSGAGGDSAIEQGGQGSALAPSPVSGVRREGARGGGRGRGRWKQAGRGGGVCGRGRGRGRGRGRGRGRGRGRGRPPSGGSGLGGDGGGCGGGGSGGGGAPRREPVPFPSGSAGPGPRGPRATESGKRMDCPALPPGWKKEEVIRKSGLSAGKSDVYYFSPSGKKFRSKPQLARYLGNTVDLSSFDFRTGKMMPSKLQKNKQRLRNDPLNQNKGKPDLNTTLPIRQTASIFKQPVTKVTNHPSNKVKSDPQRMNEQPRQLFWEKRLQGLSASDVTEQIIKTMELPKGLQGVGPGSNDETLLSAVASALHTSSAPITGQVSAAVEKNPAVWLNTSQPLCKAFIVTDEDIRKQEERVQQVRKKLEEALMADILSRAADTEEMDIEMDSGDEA
rCAG RNA binder – binds r(CAG) RNA repeats | r(CAG) RNA repeat, TO-PRO-1 dye displacement fluorescence | inhibition, % at 3 µM | AID 651821 | hit rate 1.3% among 370,000;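 active = inhibition above the plate cutoff, the mean of all test compounds on that plate plus 3 SD, cut at about 35% in these data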;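 note: higher means more dye released from RNA so lower well fluorescence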
UHRF1 ctr MBD2 – counter-screen for MBD2 inhibitors: human UHRF1 methylated DNA binding inhibitors; shares compounds with MBD2 inh; UHRF1 binding to methylated oligonucleotide, TR-FRET; inhibition, % at 4.4 µM; hit rate 25% among 1,000; in the data active = inhibition above about 21%;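 note: UHRF1 SRA domain binding a labeled hemimethylated CpG hairpin DNA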
MBD2 confirm – confirmation of human MBD2-DBD methylated oligonucleotide binding inhibitors; shares compounds with MBD2 inh; TR-FRET MBD2-DBD binding to methylated oligonucleotide; inhibition, % at 4.4 µM; hit rate 26% among 1,000
IN multimer up – HIV-1 integrase multimerization activation, counter-screen; shares compounds with LEDGF integ inh; TR-FRET HIV-1 integrase multimerization, biochemical; activation, % at 7.7 µM; hit rate 17% among 2,000; in the data active = activation above about 8.9%
TRFRET interf – counter-screen for LEDGF/p75 integration inhibitors: TR-FRET optical interference; shares compounds with LEDGF integ inh; TR-FRET optical interference counterscreen, HIV-1 IN multimerization; inhibition, % at 7.7 µM; 2,000 tested, under 10 active;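 active = inhibition above the mean over all tested compounds plus 3 SD, which no compound reached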
IN-LEDGF confirm – confirmation of HIV-1 LEDGF/p75-dependent integration inhibitors; shares compounds with LEDGF integ inh; TR-FRET LEDGF/p75-dependent HIV-1 integration, biochemical; inhibition, % at 3.7 µM; hit rate 36% among 2,000
Numbers stand for hits; . = inactive; / = no result given; ! = not active in a repeat. In the library only some 3.5% were active in any assay of this set; here they are far more common. Cut-off read from the data, not from the text of the source, unless noted: active = inhibition above about 14%; inactive = the rest.

SMILES	DNMT1 inh	LEDGF integ inh	PG9 Ab binder	UHRF1 binding	MBD2 inh	rCAG RNA binder	UHRF1 ctr MBD2	MBD2 confirm	others
Cc1ccc(C)c2nc(N3CCCC3)c(C#N)cc12	.	.	.	.	.	.	/	/
O=C(O)CC(NC(=O)COc1ccc(Cl)cc1Cl)C(=O)O (configuration not stated)	.	.	.	.	26	.	.	.
Cc1ccc(/C=C/C(=O)NCc2ccco2)o1	/	37	.	54	14	.	48	17	IN multimer up=13;TRFRET interf=.;IN-LEDGF confirm=60
CN(CCc1ccccn1)C(=O)CCc1nnc(CCCc2ccccc2)o1	.	.	.	.	.	.	/	/
CCCNC(=O)C1(C)CCCN(C(=O)c2ccc(OC(F)F)cc2)C1 (configuration not stated)	.	.	.	.	.	.	/	/
COc1ccc(-c2cc(=O)[nH][nH]2)cc1OC	.	42	.	.	16	.	.	.	IN multimer up=.;TRFRET interf=.;IN-LEDGF confirm=.
COc1ccc(S(=O)(=O)Nc2ccccc2C(=O)NCc2ccco2)cc1	.	.	.	.	.	.	/	/
CCN1CCN(C(=O)Nc2ccccc2OC)CC1	.	.	.	.	14	.	.	.
O=C1/C(=C\c2cccc(O)c2)SC(=S)N1Cc1ccccc1	.	.	.	.	.	.	/	/
Cc1ccc(Cl)cc1NC(=O)COC(=O)CC1CCCCC1	.	.	.	.	.	.	/	/
CCC(C)[C@H](NC(=O)NC1CCN(Cc2ccccc2)CC1)C(=O)OC (some centres not stated)	.	.	.	.	15	.	.	.
C=CCN1C(=O)[C@@H](CC(=O)NCc2cccs2)[C@]2(C(=O)OCC)CCCCC/C=C/12	/	.	/	.	.	.	/	/
COCCNC(=O)C1(C)CCCN(C(=O)c2ccc(C(=O)OC)cc2)C1 (configuration not stated)	.	15	.	.	16	.	.	.	IN multimer up=.;TRFRET interf=.;IN-LEDGF confirm=.
COC(=O)c1ccc(CSc2nc3c(c(=O)[nH]2)CCC3)cc1	.	.	.	.	15	.	.	.
COc1ccccc1NC(=O)N1CCCC1	.	.	.	.	.	.	/	/
COc1ccc(CNC(=O)c2cccc3c2C(=O)N(CC2CCCO2)C3)cc1 (configuration not stated)	.	.	.	.	32	.	.	.
O=c1oc2ccccc2c(O)c1Sc1c(O)c2ccccc2oc1=O	.	/	/	/	/	/	/	/
COc1cc(/C=C(\C#N)C(=O)c2ccc(O)c(O)c2)cc(I)c1O	.	90	.	58	22	40	.	.	IN multimer up=22;TRFRET interf=.;IN-LEDGF confirm=82
CC(=O)Nc1sc2c(c1-c1nc3ccccc3s1)CCCNC2	/	.	/	.	21	/	.	32
CCCCNc1c(-c2ccc(OC)c(SC(C)CC)c2)nc2ccc(C)cn12 (configuration not stated)	.	.	.	.	14!	.	.	.
COc1ccc2nc3cc(Cl)ccc3c(Nc3cc(CN4CCCC4)c(O)c(CN4CCCC4)c3)c2n1	65	.	.	72	55	.	86	88
COc1ccc(N(C)S(=O)(=O)c2cccc(C(=O)Nc3nc(C)c(C(C)=O)s3)c2)cc1	.	.	.	.	15	.	.	.
COc1ccc(S[C@]2(C(=O)N3CCOCC3)CC(=O)N(c3ccsc3)[C@@H]2c2ccc(OC)cc2)cc1	/	.	/	.	.	.	/	/
Cc1cc(SCc2cccc([N+](=O)[O-])c2)nc(=O)[nH]1	.	.	.	.	.	.	/	/
Cc1cc(C(=O)COC(=O)c2cc(Cl)c(O)c(Cl)c2)c(C)n1C	55	43	.	33	17	.	.	.
SMILES	DNMT1 inh	LEDGF integ inh	PG9 Ab binder	UHRF1 binding	MBD2 inh	rCAG RNA binder	UHRF1 ctr MBD2	MBD2 confirm	others
COc1ccc(S(=O)(=O)Nc2cccc3c2O[C@H](CN(C)S(=O)(=O)c2ccccc2)[C@@H](C)CN([C@H](C)CO)C3=O)cc1	.	.	.	.	.	.	/	/
CC(C)(C)c1cccc(N/C(=C\C(=O)c2ccccc2)c2ccccc2)c1	/	.	.	.	.	.	/	/
CC(=O)c1cc(-c2ccc(F)cc2)n(CCC(=O)NC(C)(C)C)c1C	.	15	.	83	36	.	.	.
CC(NCc1ccco1)C(=O)N1CCOCC1 (configuration not stated)	/	.	/	.	.	.	/	/
COc1cccc(NC(=S)N2CCN(Cc3ccccc3)CC2)c1	.	.	.	.	17	.	.	.
C[C@@H](/C=C/C(=O)OC(C)(C)C)Sc1ccc(C(C)(C)C)cc1	/	.	/	.	18	.	.	.
COc1ccccc1NC(=O)c1ccc(NC(=O)CN2CCN(C(=O)c3ccco3)CC2)cc1	.	.	.	.	.	.	/	/
c1ccc(Oc2ncnc3ccccc23)cc1	.	.	.	.	21	.	.	.
Cc1ccc(CN(C)C(=O)c2cccc(S(=O)(=O)N3CCc4ccccc43)c2)cc1	.	.	.	.	15	.	.	.
COC(=O)c1cc2c(c3c4cc(F)ccc4n(S(=O)(=O)c4cccc(C)c4)c13)C(=O)N(Cc1ccc(C(F)(F)F)cc1)C2	/	.	.	.	.	.	/	/
CCCC1(c2ccccc2)NC(=O)N(CC(=O)Nc2cc(C)on2)C1=O (configuration not stated)	.	.	.	.	.	.	/	/
CCOC(=O)c1cnc2c(ccc3ccccc32)c1NCCCN(C)C	.	.	.	.	20	.	.	26
CC(C)C[C@@H](CN1CCC[C@H]1CN1C(=O)C(=O)NC[C@@H]1Cc1ccc(O)cc1)N1C[C@H](Cc2ccccc2)N(CC2CCCCC2)C(=O)C1=O	/	.	.	25	17	.	.	.
CN(CC(=O)Nc1ccc(Cl)cc1)C(=O)CNC(=O)c1cccs1	.	.	.	.	.	.	/	/
FC(F)(F)c1ccccc1Cc1c(-c2ccco2)nc2c3ccccc3ccn12	/	.	.	.	13	.	.	.
CN(C(=O)C=Cc1ccccc1)c1ccccc1	.	.	.	.	24	.	.	.
CN(Cc1ccccc1F)C(=O)CN1CCN(S(=O)(=O)c2ccc3c(c2)OCCCO3)CC1	.	.	.	.	.	.	/	/
